PubChem BioAssay AID1159580 (chemical genetic matrix, 2015)
Screen size: about 5,500 compounds; about 2,000 (36%) were called active. Inconclusive results (about 18%) are left out. Cut-off read from the data, not from the text of the source: active = normalized growth mostly below about 0.91 (no sharp cut-off); inconclusive = no clear call, values can overlap the other calls; inactive = mostly above about 0.92. The list shows a part of the results.

Experiment: chemical genetic growth profiling, strain panel (AID 1159580);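 note: tested at 20 µM; growth read once vehicle control cultures reached saturation at 30 °C; 1 = growth at the plate median or of vehicle wells; lower values mean less growth of the strain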
Details: S. cerevisiae deletion strains, growth OD

Measured: normalized growth

CO[C@H]1/C=C/O[C@@]2(C)Oc3c(C)c(O)c4c(O)c(c5c(nc6cc(C)ccn65)c4c3C2=O)NC(=O)/C(C)=C\C=C\[C@H](C)[C@H](O)[C@@H](C)C(O)[C@@H](C)[C@H](OC(C)=O)[C@@H]1C (stereo not given in full)
inactive: locus YAL021C, strain ccr4, active compounds read low 1.04 | locus YAL026C, strain drs2, active compounds read low 1.04 | locus YAL030W, strain snc1, active compounds read low 1.04 | locus YBL061C, strain skt5, active compounds read low 1.04 | locus YBR009C, strain hhf1, active compounds read low 1.01 | locus YBR023C, strain chs3, active compounds read low 1.05 | locus YBR171W, strain sec66, active compounds read low 1.06 | locus YBR231C, strain swc5, active compounds read low 1.05 | locus YBR279W, strain paf1, active compounds read low 1.03 | locus YCL011C, strain gbp2, active compounds read low 1.05 | locus YCL016C, strain dcc1, active compounds read low 1.03 | locus YCL061C, strain MRC1, active compounds read low 1.04 | locus YCL069W, strain vba3, active compounds read low 1.05 | locus YCR088W, strain abp1, active compounds read low 1.04 | locus YDL005C, strain med2, active compounds read low 1.06 | locus YDL040C, strain nat1, active compounds read low 1.03 | locus YDR001C, strain nth1, active compounds read low 1.04 | locus YDR069C, strain doa4, active compounds read low 1.04 | locus YDR137W, strain rgp1, active compounds read low 0.988 | locus YDR159W, strain sac3, active compounds read low 1.05 | locus YDR195W, strain ref2 1.05 | locus YDR297W, strain sur2, active compounds read low 1.04 | locus YDR334W, strain swr1, active compounds read low 1.03 | locus YDR335W, strain msn5, active compounds read low 1.04 | locus YDR392W, strain spt3, active compounds read low 0.961 | locus YEL003W, strain gim4, active compounds read low 1.04 | locus YEL037C, strain rad23, active compounds read low 1.04 | locus YEL061C, strain CIN8 (second series), active compounds read low 1.04 | locus YER015W, strain faa2, active compounds read low 1.04 | locus YER016W, strain bim1, active compounds read low 1.03 | locus YER111C, strain swi4, active compounds read low 1.05 | locus YER155C, strain BEM2 (second series), active compounds read low 1.02 | locus YFR010W, strain ubp6, active compounds read low 1.04 | locus YGL167C, strain pmr1, active compounds read low 1.04 | locus YGL173C, strain kem1, active compounds read low 1.04 | locus YGL227W, strain vid30, active compounds read low 1.05 | locus YGL240W, strain doc1, active compounds read low 1.03 | locus YGL253W, strain hxk2, active compounds read low 1.06 | locus YHR013C, strain ard1, active compounds read low 1.08 | locus YHR027C, strain rpn1, active compounds read low 1.04 | locus YHR030C, strain SLT2, active compounds read low 1.03 | locus YHR079C, strain IRE1, active compounds read low 1.03 | locus YHR142W, strain chs7, active compounds read low 1.07 | locus YJL092W, strain hpr5, active compounds read low 1.04 | locus YJL095W, strain BCK1 (second series), active compounds read low 1.03 | locus YJL095W, strain BCK1, active compounds read low 0.988 | locus YJL115W, strain asf1, active compounds read low 1.04 | locus YJL129C, strain trk1, active compounds read low 1.06 | locus YJL154C, strain vps35, active compounds read low 1.04 | locus YJL164C, strain tpk1, active compounds read low 1.04 | locus YJL166W, strain qcr8, active compounds read low 1.05 | locus YJL187C, strain SWE1, active compounds read low 1.06 | locus YJR066W, strain TOR1, active compounds read low 0.982 | locus YKL160W, strain elf1, active compounds read low 1.05 | locus YKR026C, strain gcn3, active compounds read low 1.05 | locus YKR091W, strain srl3, active compounds read low 1.04 | locus YLL001W, strain dnm1, active compounds read low 1.08 | locus YLL026W, active compounds read low 1.04 | locus YLL041C, strain sdh2, active compounds read low 1.04 | locus YLR027C, strain aat2, active compounds read low 1.03 | locus YLR113W, strain HOG1, active compounds read low 1.01 | locus YLR221C, strain rsa3, active compounds read low 1.06 | locus YLR258W, strain gsy2, active compounds read low 1.04 | locus YLR262C, strain YPT6 (second series), active compounds read low 1.09 | locus YLR320W, strain mms22, active compounds read low 1.04 | locus YLR342W, strain FKS1, active compounds read low 1.04 | locus YLR357W, strain rsc2, active compounds read low 1.07 | locus YLR370C, strain arc18, active compounds read low 1.04 | locus YLR384C, strain iki3, active compounds read low 1.04 | locus YML120C, strain ndi1, active compounds read low 1.02 | locus YMR058W, strain fet3, active compounds read low 1.03 | locus YMR125W, strain sto1, active compounds read low 1.05 | locus YMR129W, active compounds read low 1.03 | locus YMR205C, strain PFK2, active compounds read low 1.05 | locus YMR231W, strain pep5, active compounds read low 1.04 | locus YNL071W, strain lat1, active compounds read low 1.05 | locus YNL183C, strain NPR1, active compounds read low 0.988 | locus YNL209W, strain ssb2, active compounds read low 1.03 | locus YNL248C, strain rpa49, active compounds read low 1.06 | locus YNL322C, strain KRE1 (second series), active compounds read low 1.05 | locus YNR049C, strain mso1, active compounds read low 1.03 | locus YOR001W, strain rrp6, active compounds read low 1.01 | locus YOR070C, strain gyp1, active compounds read low 1.04 | locus YOR080W, strain dia2, active compounds read low 1.04 | locus YOR083W, strain WHI5, active compounds read low 1.04 | locus YOR106W, strain vam3, active compounds read low 1.1 | locus YOR231W, strain MKK1, active compounds read low 0.989 | locus YOR265W, strain rbl2, active compounds read low 1.03 | locus YOR270C, strain vph1, active compounds read low 1.1 | locus YOR290C, strain snf2, active compounds read low 1.04 | locus YPL051W, strain arl3, active compounds read low 1.02 | locus YPL078C, strain atp4, active compounds read low 1.05 | locus YPL106C, strain sse1, active compounds read low 1.03 | locus YPL240C, strain hsp82, active compounds read low 1.04 | locus YPL256C, strain CLN2, active compounds read low 1.06
